Test results taken from PubChem BioAssay.
Active and inactive are the calls of the source.

Assays:
Albumin (Bos taurus) = Albumin (Bos taurus) (UniProt P02769); experiment: bovine serum albumin binders on microarray, profiling panel, artefact control for SMM control protein annotation, biochemical, small-molecule microarray, Alexa647 label, 635/667 nm fluorescence (AID 1118); details: BSA-A647 binding, fluorescence 635 nm, higher = more signal;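 also: score merges 667 nm emission intensity and signal-to-noise per printed compound spot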
[1] = small-molecule microarray binders of probe aXIP, primary screen, biochemical, NeuroSMM set, 635/667 nm fluorescence (AID 1119); details: higher = more signal, called active from +8 up or from −8 down;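 also: probe is the protein aXip251-270 applied at 1 µg/mL to compound-printed slides; binding of probe to printed compounds measured as 667 nm fluorescence plus signal to noise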
[2] = small-molecule binders of probe aNOTCH3, primary screen, biochemical, small-molecule microarray, 635/667 nm fluorescence (AID 1120); details: higher = more signal;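 also: probe is a biotin-tagged antibody raised against NOTCH3 rather than NOTCH3 protein; score merges spot fluorescence near 667 nm with spot signal to noise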
[3] = small-molecule binders of probe aNOTCH2, primary screen, biochemical, small-molecule microarray, 635/667 nm fluorescence (AID 1121); details: higher = more signal;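 also: score merges feature fluorescence read at 667 nm with its signal to noise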
[4] = target: Carbonic anhydrase 2 (Homo sapiens) (UniProt P00918); experiment: CAII small-molecule binders, profiling panel, biochemical, small-molecule microarray, Alexa647-labelled CAII (AID 1122); details: CAII-A647 binding fluorescence, higher = more signal
[5] = COS7 lysate on small-molecule microarray, probe aHis, 635 nm (AID 1123); details: COS7 cell lysate, fluorescence, higher = more signal;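 also: z-score combines 667nm fluorescence intensity with signal-to-noise per printed compound spot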
[6] = compound binding in COS7 lysate, probe aLAP1, primary screen, cell lysate, small-molecule microarray (AID 1124); details: probe aLAP1, fluorescence, higher = more signal;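 also: lysate comes from COS7 cells expressing LAP1 and is applied at 0.3 µg/mL; score merges spot fluorescence near 667 nm with signal-to-noise over triplicate slides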
Sam68 (KHDRBS1) = experiment: Sam68 small-molecule binders, primary screen, biochemical, small-molecule microarray, 635 nm fluorescence (AID 1125); details: small-molecule microarray binding, higher = more signal;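 also: score merges 667 nm channel intensity with signal to noise over triplicate slides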
[7] = system: Chordin-like protein 2 (CHRDL2); experiment: CHRDL2 small-molecule binders, primary screen, biochemical, small-molecule microarray, 635 nm fluorescence (AID 1126); details: small-molecule microarray binding, fluorescence 635 nm; higher = more signal;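 also: printed compound slides probed with Chrdl2 protein at 4 µg/mL for 1 h at 4 C; score merges 667 nm emission intensity with signal to noise over three replicate slides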
[8] = target: Concanavalin-A (Canavalia ensiformis) (UniProt P02866); experiment: ConA small-molecule binders, primary screen, artefact control for SMM control protein annotation, biochemical, small-molecule microarray, Alexa647 label, 635 nm (AID 1127); details: ConA-A647 binding fluorescence, higher = more signal;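 also: z combines 667 nm emission intensity with signal-to-noise across three replicate slides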
[9] = anti-His antibody binders, primary screen, artefact control for SMM control protein annotation, biochemical, small-molecule microarray, 635 nm fluorescence (AID 1128); details: anti-His Alexa647 antibody binding, higher = more signal;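 also: score merges feature fluorescence with signal-to-noise for each printed compound spot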
[10] = system: Human papillomavirus type 1a E7 protein (residues 1-88); experiment: HPV1a E7 small-molecule binders, primary screen, biochemical, small-molecule microarray, residues 1-88, 635 nm (AID 1129); details: small-molecule microarray binding, fluorescence 635 nm; higher = more signal
[11] = target: Focal adhesion kinase 1 (Homo sapiens) (UniProt Q05397); experiment: small-molecule microarray binders of FAK, primary screen, biochemical, 635/667 nm fluorescence, BSA, DTT (AID 1130); details: PTK2 binding, 635 nm fluorescence, higher = more signal;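 also: composite of spot emission at 667 nm and signal to noise over triplicate slides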
[12] = system: Fibrinogen (Alexa647-labelled); experiment: fibrinogen binders on compound microarrays, profiling panel, artefact control for SMM control-protein annotation, biochemical, small-molecule microarray, 635/667 nm fluorescence (AID 1131); details: fibrinogen-A647 binding fluorescence, higher = more signal;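 also: z-score merges 667 nm fluorescence with per-spot signal-to-noise over triplicate slides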
[13] = target: Follistatin (Homo sapiens) (UniProt P19883); experiment: follistatin binders on small-molecule microarrays, primary screen, biochemical, small-molecule microarray, 635/667 nm fluorescence (AID 1132); details: FST binding, 635 nm fluorescence, higher = more signal
[14] = target: Fibroblast growth factor 2 (Homo sapiens) (UniProt P09038); experiment: FGF2 binders on small-molecule microarrays, primary screen, biochemical, small-molecule microarray, 635/667 nm fluorescence (AID 1133); details: small-molecule microarray binding, FGF2, fluorescence 635/667; higher = more signal
[15] = mitochondrial membrane potential change in A549 cells, profiling panel, cell-based, JC-1 fluorescence, basal, 24 h, 100 nL (AID 1138); details: higher = more signal;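 also: A549 lung adenocarcinoma cells under basal conditions with no added stimulus; test concentration not given here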
Lefty1 = Lefty1 binders on small-molecule microarrays, primary screen, biochemical, small-molecule microarray, 635/667 nm fluorescence (AID 1139); details: small-molecule microarray binding, fluorescence 635/667; higher = more signal
[16] = system: wheat germ agglutinin (Triticum aestivum), Alexa647-labelled; experiment: wheat germ agglutinin binders on compound microarrays, profiling panel, artefact control for SMM control-protein annotation, biochemical, small-molecule microarray, 635/667 nm fluorescence (AID 1140); details: WGA-A647 binding, 635 nm fluorescence, higher = more signal;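 also: score merges 667 nm feature emission with signal to noise over triplicate slides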
[17] = target: Luciferin 4-monooxygenase (Photinus pyralis) (UniProt P08659); experiment: firefly luciferase enzyme inhibitors, primary screen, biochemical, luminescence, purified enzyme, 2006 set (AID 1141); details: SteadyGlo luminescence, 30 min, higher = more signal, called active from +8 up or from −8 down;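 also: cell-free assay with purified firefly luciferase at 100 ng per well in PBS; test concentration not given here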
Sequence of Luciferin 4-monooxygenase (Photinus pyralis) (P08659 whole entry, looked up): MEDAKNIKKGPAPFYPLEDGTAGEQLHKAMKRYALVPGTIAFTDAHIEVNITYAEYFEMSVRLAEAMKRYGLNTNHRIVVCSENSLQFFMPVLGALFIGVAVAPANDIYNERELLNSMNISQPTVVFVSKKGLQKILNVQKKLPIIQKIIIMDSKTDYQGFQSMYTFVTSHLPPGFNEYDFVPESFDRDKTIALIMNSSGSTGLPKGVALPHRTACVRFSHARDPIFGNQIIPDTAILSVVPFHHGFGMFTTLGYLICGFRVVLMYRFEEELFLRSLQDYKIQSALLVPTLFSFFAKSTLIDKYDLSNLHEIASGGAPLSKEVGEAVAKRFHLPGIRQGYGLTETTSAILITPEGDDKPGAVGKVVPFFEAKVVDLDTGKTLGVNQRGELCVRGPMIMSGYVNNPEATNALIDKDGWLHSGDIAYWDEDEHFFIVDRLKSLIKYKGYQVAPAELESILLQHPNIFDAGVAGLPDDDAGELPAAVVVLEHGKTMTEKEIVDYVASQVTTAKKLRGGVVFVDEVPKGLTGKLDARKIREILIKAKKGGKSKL

Sequence of Focal adhesion kinase 1 (Homo sapiens) (Q05397 whole entry, looked up): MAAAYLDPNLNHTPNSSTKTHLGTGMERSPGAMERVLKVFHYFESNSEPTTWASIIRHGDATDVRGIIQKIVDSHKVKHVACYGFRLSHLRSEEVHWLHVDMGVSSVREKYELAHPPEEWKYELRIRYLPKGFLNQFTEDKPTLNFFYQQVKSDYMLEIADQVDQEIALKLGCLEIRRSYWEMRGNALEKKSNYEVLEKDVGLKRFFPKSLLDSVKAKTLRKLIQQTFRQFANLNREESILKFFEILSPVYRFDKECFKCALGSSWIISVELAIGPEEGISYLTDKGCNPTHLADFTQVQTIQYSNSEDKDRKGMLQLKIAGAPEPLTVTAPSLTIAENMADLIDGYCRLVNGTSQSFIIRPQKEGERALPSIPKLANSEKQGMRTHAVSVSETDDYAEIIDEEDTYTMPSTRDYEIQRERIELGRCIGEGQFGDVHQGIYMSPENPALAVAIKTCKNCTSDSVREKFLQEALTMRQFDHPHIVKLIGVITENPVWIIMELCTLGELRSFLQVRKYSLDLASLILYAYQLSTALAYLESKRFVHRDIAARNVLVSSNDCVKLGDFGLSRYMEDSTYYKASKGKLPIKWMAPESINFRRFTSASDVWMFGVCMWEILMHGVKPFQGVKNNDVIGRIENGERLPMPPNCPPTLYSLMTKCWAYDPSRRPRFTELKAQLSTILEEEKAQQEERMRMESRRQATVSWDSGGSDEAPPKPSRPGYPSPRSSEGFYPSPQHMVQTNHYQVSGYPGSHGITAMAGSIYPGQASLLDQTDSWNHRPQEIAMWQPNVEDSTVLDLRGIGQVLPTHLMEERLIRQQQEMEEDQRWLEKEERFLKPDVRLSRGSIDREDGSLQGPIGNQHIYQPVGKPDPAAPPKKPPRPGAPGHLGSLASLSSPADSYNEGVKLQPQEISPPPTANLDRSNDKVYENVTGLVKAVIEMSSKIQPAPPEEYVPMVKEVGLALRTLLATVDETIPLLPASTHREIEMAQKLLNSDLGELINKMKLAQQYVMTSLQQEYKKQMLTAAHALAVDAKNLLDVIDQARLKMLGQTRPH
Sequence of Concanavalin-A (Canavalia ensiformis) (P02866 whole entry, looked up): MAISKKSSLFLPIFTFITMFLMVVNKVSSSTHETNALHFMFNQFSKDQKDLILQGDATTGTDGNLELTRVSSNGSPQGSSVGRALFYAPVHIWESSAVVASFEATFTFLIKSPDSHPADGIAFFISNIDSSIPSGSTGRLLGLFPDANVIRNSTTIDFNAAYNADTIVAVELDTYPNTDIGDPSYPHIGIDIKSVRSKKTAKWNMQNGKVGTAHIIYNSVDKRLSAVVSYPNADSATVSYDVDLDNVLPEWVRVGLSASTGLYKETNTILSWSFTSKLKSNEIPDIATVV
Sequence of Follistatin (Homo sapiens) (P19883 whole entry, looked up): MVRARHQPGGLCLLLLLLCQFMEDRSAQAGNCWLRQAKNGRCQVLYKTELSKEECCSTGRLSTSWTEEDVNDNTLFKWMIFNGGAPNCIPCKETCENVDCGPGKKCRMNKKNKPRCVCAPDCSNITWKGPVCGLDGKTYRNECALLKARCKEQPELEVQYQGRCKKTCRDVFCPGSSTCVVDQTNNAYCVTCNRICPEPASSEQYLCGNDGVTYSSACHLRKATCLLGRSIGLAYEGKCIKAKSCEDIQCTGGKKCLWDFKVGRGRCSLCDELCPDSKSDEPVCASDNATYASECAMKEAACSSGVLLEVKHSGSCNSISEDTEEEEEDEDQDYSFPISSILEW
Sequence of Albumin (Bos taurus) (P02769 whole entry, looked up): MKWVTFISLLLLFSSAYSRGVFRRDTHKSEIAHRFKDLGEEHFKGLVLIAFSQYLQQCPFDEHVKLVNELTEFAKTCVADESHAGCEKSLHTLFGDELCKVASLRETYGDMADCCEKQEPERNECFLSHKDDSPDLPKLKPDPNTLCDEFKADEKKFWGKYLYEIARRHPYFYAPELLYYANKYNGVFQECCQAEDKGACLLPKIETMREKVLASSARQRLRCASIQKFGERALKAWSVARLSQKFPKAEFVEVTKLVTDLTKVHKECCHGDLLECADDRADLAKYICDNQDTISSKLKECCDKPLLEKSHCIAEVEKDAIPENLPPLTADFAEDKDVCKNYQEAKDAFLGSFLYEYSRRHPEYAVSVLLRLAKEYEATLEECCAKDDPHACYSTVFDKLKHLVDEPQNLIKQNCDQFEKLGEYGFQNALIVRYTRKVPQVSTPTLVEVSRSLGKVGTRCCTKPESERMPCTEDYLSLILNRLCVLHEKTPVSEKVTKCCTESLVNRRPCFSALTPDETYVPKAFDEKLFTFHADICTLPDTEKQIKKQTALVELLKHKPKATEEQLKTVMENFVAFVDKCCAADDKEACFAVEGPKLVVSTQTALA
Sequence of Fibroblast growth factor 2 (Homo sapiens) (P09038 whole entry, looked up): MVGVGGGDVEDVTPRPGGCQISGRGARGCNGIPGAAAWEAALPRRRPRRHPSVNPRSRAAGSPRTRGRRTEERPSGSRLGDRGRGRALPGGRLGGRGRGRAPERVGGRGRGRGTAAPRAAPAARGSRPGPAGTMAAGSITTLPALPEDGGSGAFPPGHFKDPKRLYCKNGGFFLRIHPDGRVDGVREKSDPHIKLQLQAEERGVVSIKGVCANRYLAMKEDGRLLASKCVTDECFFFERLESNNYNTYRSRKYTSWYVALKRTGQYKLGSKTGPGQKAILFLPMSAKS

Compound: O=C1C[C@@H](O)[C@@H](O)[C@@H]2[C@@H]3C(=O)N(c4ccc(F)cc4F)C(=O)[C@@H]3CC[C@@H]12
- composite z-score (Albumin (Bos taurus)): 0.129
- composite Z-score [1]: -0.521 (inactive)
- composite z-score [2]: -0.0631
- composite z-score [3]: -0.118
- composite z-score [4]: 0.234
- composite z-score [5]: -0.344
- composite z-score [6]: 0.495
- composite z-score (Sam68 (KHDRBS1)): 0.236
- composite z-score [7]: 0.65
- composite z-score [8]: -0.397
- composite z-score [9]: 0.408
- composite z-score [10]: 0.709
- composite z-score [11]: -0.246
- composite z-score [12]: -0.518
- composite z-score [13]: 0.312
- composite z-score [14]: 0.294
- z-score [15]: 0.245
- composite z-score (Lefty1): 0.379
- composite z-score [16]: 0.044
- z-score [17]: -0.9 (inactive)

Compound: COc1ccc(O[C@H]2C=C[C@@H](c3ccccc3)O[C@@H]2CON=C[C@@H](C)[C@H](OCc2ccccc2)C(C)C)cc1
- composite z-score (Albumin (Bos taurus)): -0.136
- composite Z-score [1]: -0.236 (inactive)
- composite z-score [2]: -0.245
- composite z-score [3]: -0.198
- composite z-score [4]: -0.89
- composite z-score [5]: -0.53
- composite z-score [6]: -0.419
- composite z-score (Sam68 (KHDRBS1)): -1.67
- composite z-score [7]: -0.163
- composite z-score [8]: -0.409
- composite z-score [9]: 0.901
- composite z-score [10]: -1.26
- composite z-score [11]: -0.302
- composite z-score [12]: -1.41
- composite z-score [13]: -0.675
- composite z-score [14]: -0.76
- z-score [15]: 1.96
- composite z-score (Lefty1): -0.214
- composite z-score [16]: 0.12
- z-score [17]: 0.0017 (inactive)

Compound: C=CC[C@@H]1C=C[C@H](ON=Cc2ccc(C(=O)N3[C@H](c4ccc(C)cc4)[C@@H](C)CC[C@H]3C(=O)OC)cc2)[C@@H](CO)O1
- composite z-score (Albumin (Bos taurus)): 0.36
- composite Z-score [1]: 0.0811 (inactive)
- composite z-score [2]: -0.0971
- composite z-score [3]: -0.132
- composite z-score [4]: -0.0234
- composite z-score [5]: 0.556
- composite z-score [6]: 0.116
- composite z-score (Sam68 (KHDRBS1)): 0.632
- composite z-score [7]: 0.714
- composite z-score [8]: -0.404
- composite z-score [9]: -0.672
- composite z-score [10]: 0.973
- composite z-score [11]: 0.181
- composite z-score [12]: 0.302
- composite z-score [13]: 0.333
- composite z-score [14]: 0.646
- z-score [15]: -0.154
- composite z-score (Lefty1): 0.387
- composite z-score [16]: 0.0608
- z-score [17]: 1.27 (inactive)

Compound: CC(=O)OC[C@H]1O[C@H](CC=NOC[C@@H](C)[C@H](OCc2ccccc2)C(C)C)C=C[C@@H]1OC(C)=O
- composite z-score (Albumin (Bos taurus)): -0.428
- composite Z-score [1]: 0.156 (inactive)
- composite z-score [2]: -0.0773
- composite z-score [3]: -0.11
- composite z-score [4]: -0.253
- composite z-score [5]: 0.043
- composite z-score [6]: -0.223
- composite z-score (Sam68 (KHDRBS1)): 0.377
- composite z-score [7]: 0.186
- composite z-score [8]: -0.182
- composite z-score [9]: -1.2
- composite z-score [10]: 0.284
- composite z-score [11]: -0.351
- composite z-score [12]: -0.344
- composite z-score [13]: 0.264
- composite z-score [14]: 0.155
- z-score [15]: -1.02
- composite z-score (Lefty1): 0.752
- composite z-score [16]: -0.21
- z-score [17]: 1.34 (inactive)

Compound: CCCNC(=O)OC[C@H]1O[C@H](CCON=C[C@@H](OC)[C@H](C)C=CCC(=O)OC)C=C[C@@H]1Oc1ccc(OC)cc1
- composite z-score (Albumin (Bos taurus)): -1.05
- composite Z-score [1]: -0.431 (inactive)
- composite z-score [2]: 0.142
- composite z-score [3]: -0.192
- composite z-score [4]: 0.0769
- composite z-score [5]: 0.438
- composite z-score [6]: 0.325
- composite z-score (Sam68 (KHDRBS1)): 0.693
- composite z-score [7]: 1.16
- composite z-score [8]: -1.26
- composite z-score [9]: 2.2
- composite z-score [10]: -0.0259
- composite z-score [11]: -0.0322
- composite z-score [12]: 0.325
- composite z-score [13]: 0.0998
- composite z-score [14]: 0.109
- z-score [15]: 0.139
- composite z-score (Lefty1): 0.548
- composite z-score [16]: 0.183
- z-score [17]: -0.276 (inactive)
